Screens as filed in PubChem BioAssay.
Only some compounds are listed: those with a hit (about 4.1% of all), similar ones and a draw of the others.
Peg3 prom inh = Peg3 promoter-driven luciferase inhibitors, primary screen, cell-based, HeLa, luciferase luminescence; HeLa PEG-Prom luciferase reporter, overnight; inhibition, % at 20 µM; hit rate 1.7% among 360,000; AID 588405, 2011;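 active = inhibition of at least 50% at 20 µM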
TWEAK-Fn14 inh = inhibitors of TWEAK-Fn14 signaling, primary screen, luciferase reporter cells, uHTS; TWEAK-stimulated Fn14 reporter cells, luciferase luminescence, 8 h; inhibition, % at 10 µM; hit rate 2% among 360,000; AID 1159606, 2016; in the data active = inhibition above about 50%
TRPM1 prom inh = inhibitors of MITF-dependent TRPM1 promoter reporter, primary screen, cell-based, SK-MEL-5, single point, luciferase | inhibition, % at 12.5 µM | AID 488899, 2010 | SK-MEL-5 TRPM1 promoter luciferase, 24 h | hit rate 0.83% among 330,000;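 active = mean inhibition across replicates of 60% or more, whatever share of single replicates reaches that level; inconclusive = some that reach 60%, reason not given; inactive = mean inhibition across replicates below 60%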
Shn3 3UTR inh = reduction of Shn3 3'UTR firefly luciferase signal, primary screen, Schnurri-3 inhibitor project, cell-based, Clone20 osteoblasts, set 2; Clone20 osteoblast Shn3 3'UTR firefly luciferase, 24 h; inhibition, % at 12.5 µM; hit rate 0.52% among 360,000;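 active = mean inhibition of at least 75% with every replicate also reaching 75%; inconclusive = mean inhibition at least 75% but some replicate below; inactive = mean inhibition below 75%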;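 also: 0% = median of neutral control wells and 100% = pilot-screen positive control compound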
LMP1 NFkB inh = EBV LMP1-driven NF-kappaB luciferase reporter inhibitors, primary screen, cell-based, luminescence, single point | inhibition, % at 12.5 µM | hit rate 0.69% among 350,000 | AID 504558, 2011 | LMP1-induced NF-kappaB luciferase reporter cells; in the data active = inhibition above about 41%; inconclusive = no clear call, values can overlap the other calls;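 also: 0% = neutral control wells and 100% = reference inhibitor control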
TROY signal inh = inhibitors of TROY-driven NF-kB signaling, primary screen, Q293 LMP1-TROYcd cells, NF-kB luciferase, uHTS | Q293 LMP1-TROYcd NF-kB luciferase reporter, 4 h | inhibition, % at 10 µM | hit rate 0.98% among 360,000;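 active = compounds whose plate-normalised and pattern-corrected inhibition of the luciferase reporter signal at the single screening dose is 50% or more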
The depositor's hits bear a star; ? = inconclusive; . = not tested or not shown.

SMILES	Peg3 prom inh	TWEAK-Fn14 inh	TRPM1 prom inh	Shn3 3UTR inh	LMP1 NFkB inh	TROY signal inh
Clc1ccc(/C=C/c2nc3ccccc3[nH]2)cc1	-50	81*	19	0	19	16
CS(=O)(=O)c1ccc(C(=O)N2CCN(S(=O)(=O)c3ccc(C4CCCCC4)cc3)CC2)cc1	9	17	24	60	7	20
CCCc1cc(=O)oc2cc(OCC(=O)NCCc3c[nH]c4ccccc34)ccc12	57*	-14	0	3	-7	-7
CCOC(=O)c1c(C)[nH]c(C(=O)NNC(=O)c2ccccc2)c1C	-145	53*	-7	-51	8	-25
O=C(NCC(=O)c1ccccc1)OCc1ccc([N+](=O)[O-])cc1	-44	-1	-23	1	68*	-16
COc1ccc(-c2cc(C(=O)N3CCN(c4ccccc4)CC3)no2)cc1	-324	50*	-52	-41	-23	38
Cc1ccc(NC(=O)c2ccc(CN3CCN(C)CC3)cc2)cc1Nc1nccc(-c2cccnc2)n1	-23	-8	-19	-32	77*	-12
COc1c(C)cccc1C(=O)NC(=S)Nc1ccccc1N1CCCC1	-30	57*	-14	-22	-3	68*
Cc1nn(S(=O)(=O)c2cccs2)c(C)c1Sc1ccc([N+](=O)[O-])cc1	22	50*	11	22	10	35
C[C@@H](NC(=O)c1nc[nH]c1C(=O)N[C@@H](CCCCNC(=O)OC(C)(C)C)C(=O)OC(C)(C)C)c1ccccc1	21	5	11	-6	-16	15
Nc1nonc1-n1nnc(C(=O)N/N=C/c2cccc(O)c2)c1CN1CCCC1	10	-14	3	0	6	-29
Cc1nnn(-c2nonc2N)c1C(=O)N/N=C/c1ccccc1O	12	-37	-5	39	16	-16
CCN1C(=O)C2(SC(NC(C)=O)=NN2C(C)=O)c2cc(C)cc(C)c21 (stereo not drawn)	19	1	4	3	-1	-3
Cc1oc(-c2cccc(Br)c2)[n+]([O-])c1C	-4	12	-6	17	-3	7
Cc1c(CC(=O)NCCCCCC(=O)O)c(=O)oc2cc3c(cc12)CCC(C)(C)O3	9	38	-4	-6	4	-4
CSc1ccccc1OCc1cc(C(=O)N2CCCC(C)C2)no1 (stereo not drawn)	-337	-10	-159	2	-30	-63
O=C(CN1CCCC1)N/N=C/c1c(O)ccc2ccccc12	32	5	38	91*	27	14
CCOC(=O)c1cnc(-n2nc(C)cc2C)nc1Nc1ccc(C)cc1	16	4	1	28	22	4
Cc1ccc(C(O)(C(=O)NN(C(=O)c2ccccc2)c2ccccc2)c2ccc(C)cc2)cc1	25	34	-32	-13	-2	16
COc1ccc(CNC(=O)c2sc(=O)n(Cc3ccc(S(=O)(=O)N(C)C)cc3)c2C)cc1	10	20	.	49	.	-2
Cc1ccc(C(=O)CSc2nnc3c4ccccc4nc(Cc4ccccc4)n23)cc1	4	26	-4	18	9	65*
O=C(CC1SC(=Nc2ccc(OC(F)F)cc2)N(CCN2CCOCC2)C1=O)Nc1ccc(F)cc1F (stereo not drawn)	18	-8	7	-3	8	4
CCc1cc[n+](C2=C([O-])c3ccccc3C(=O)/C2=N\S(=O)(=O)c2cccs2)cc1	-20	16	97*	59	3	24
O=C(C1CCC(=O)N(C2CCCC2)C1)N1CCN(c2ccc(Cl)cc2)CC1 (stereo not drawn)	-24	1	-12	-2	5	-17
COc1ccc(S(=O)(=O)N2CCOCC2)cc1NC(=O)COC(=O)CC1CC2CCC1C2 (stereo not drawn)	-2	18	13	87*	-9	-10
SMILES	Peg3 prom inh	TWEAK-Fn14 inh	TRPM1 prom inh	Shn3 3UTR inh	LMP1 NFkB inh	TROY signal inh
Cc1c(N=C2C=CC(=O)c3ccccc32)c(=O)n(-c2ccccc2)n1C	47	32	71*	-12	-12	23
Cc1cc(C)c(O)c(-c2n[nH]c3c2C(c2cccc(O)c2)N(Cc2ccco2)C3=O)c1 (stereo not drawn)	30	17	14	1	-6	60*
Cc1cc(C)c(C#N)c(SCC(=O)Nc2ccccc2C(N)=O)n1	-222	10	-30	-58	1	60*
CSc1nc(C)cc(C)c1C#N	-14	3	-20	1	94*	16
O=C(Cn1cc(S(=O)(=O)Cc2ccc([N+](=O)[O-])cc2)c2ccccc21)N1CCOCC1	4	15	11	-7	4	-14
CC(=O)NCCc1ccc(S(=O)(=O)Nc2ccc3c(c2)OCCO3)cc1	-8	55*	4	10	9	43
CCN1CCN(c2ccc(S(=O)(=O)N3CCCCC3)cc2NC(=O)c2ccc(F)cc2)CC1	9	-1	-1	-22	7	5
COc1ccc(C(=O)c2no[n+]([O-])c2C(=O)c2ccc(OC)cc2)cc1	66*	24	54	56	16	-13
C[C@H]1[C@H](NC(=O)C(=NOC(C)(C)C(=O)O)c2csc(N)n2)C(=O)N1S(=O)(=O)O	-1	12	-1	4	10	0
Cc1ccc(S(=O)(=O)N2CCN(c3ncnc4sccc34)CC2)cc1C	32	33	44	88*	18	16
CCCCCCc1cc2cc(-c3nnc(-c4ccccc4OC)o3)c(=O)oc2cc1O	11	44	-2	7	14	44
COC(=O)c1cc(CNC(=O)c2ccccc2OCc2c(C)noc2C)ccc1OC	18	0	16	12	-1	9
C=CCn1c(SCC(=O)Nc2ccc(O)cc2)nc2sc(CC)cc2c1=O	31	8	11	11	0	7
CCn1cc(C(=O)NCc2ccccc2)c(=O)c2cc(F)c(N3CCN(C(=O)c4ccco4)CC3)cc21	68*	68*	46	52	1	36
O=C(NC1CCN(Cc2ccccc2)CC1)c1cccc(S(=O)(=O)Nc2ccc(F)cc2)c1	-1	23	23	57	28	18
Nc1cc2c(cc1Br)[nH]c(=O)c1ccccc12	-7	24	93*	83	-109	-7
COc1cccc(CNS(=O)(=O)c2cc3c(cc2Cl)NC(=O)CO3)c1	1	6	.	1	7	-8
O=C(Nc1ccccn1)c1ccc(C(=O)c2ccccc2)cc1	-350	15	-86	-57	-42	-37
COCc1nn2c(N)c(C#N)cnc2c1-c1ccccc1	11	-3	10	95*	0	-7
Cn1ccc2c(-c3cccc4ccccc34)cc3c(c21)C1CCC3C1 (stereo not drawn)	9	82*	.	-12	.	77*
